Positions count from the first letter of the chain named. The full ranking holds about 16,000 sequences; the median of “ka relative to ugcaugu” is about 0.096, and the highest 2% start at about 0.35. The entries come from a sample that favours the highest values as a whole.
T1: RBFOX1 RRM RbFoxmut (Fox-RRM*) (Homo sapiens, UniProt Q9NWB1 109-208, R118D;E147R;N151S;E152T)
T1 sequence: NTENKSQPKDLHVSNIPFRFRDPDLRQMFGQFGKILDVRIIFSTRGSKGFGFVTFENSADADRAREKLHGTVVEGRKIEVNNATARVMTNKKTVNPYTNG

B1: AAGCCUG (DNA:RNA)
RNA: GGGAGACCGGAAUUCAGAUUGUCCAAGCCUGUUAAAUCCCGUCGUAGCCACCA
DNA 1: CAATCTGAATTCCGGTCTCCC
DNA 2: TGGTGGCTACGACGGGATT
B2: CAGGCUA (DNA:RNA)
RNA: B1 RNA with A25C, C28G, G31A
DNA 1: CAATCTGAATTCCGGTCTCCC
DNA 2: TGGTGGCTACGACGGGATT
B3: ACACAAA (DNA:RNA)
RNA: B1 RNA with A26C, G27A, C29A, U30A, G31A
DNA 1: CAATCTGAATTCCGGTCTCCC
DNA 2: TGGTGGCTACGACGGGATT
B4: GGUUCUG (DNA:RNA)
RNA: B1 RNA with A25G, A26G, G27U, C28U
DNA 1: CAATCTGAATTCCGGTCTCCC
DNA 2: TGGTGGCTACGACGGGATT
B5: UGGCGUG (DNA:RNA)
RNA: B1 RNA with A25U, A26G, C29G
DNA 1: CAATCTGAATTCCGGTCTCCC
DNA 2: TGGTGGCTACGACGGGATT
B6: AUGCUUG (DNA:RNA)
RNA: B1 RNA with A26U, C29U
DNA 1: CAATCTGAATTCCGGTCTCCC
DNA 2: TGGTGGCTACGACGGGATT
B7: AGCCUGC (DNA:RNA)
RNA: B1 RNA with A26G, G27C, C29U, U30G, G31C
DNA 1: CAATCTGAATTCCGGTCTCCC
DNA 2: TGGTGGCTACGACGGGATT
B8: ACCAUGC (DNA:RNA)
RNA: B1 RNA with A26C, G27C, C28A, C29U, U30G, G31C
DNA 1: CAATCTGAATTCCGGTCTCCC
DNA 2: TGGTGGCTACGACGGGATT
B9: CAGCAUA (DNA:RNA)
RNA: B1 RNA with A25C, C29A, G31A
DNA 1: CAATCTGAATTCCGGTCTCCC
DNA 2: TGGTGGCTACGACGGGATT
B10: CAGCAUG (DNA:RNA)
RNA: B1 RNA with A25C, C29A
DNA 1: CAATCTGAATTCCGGTCTCCC
DNA 2: TGGTGGCTACGACGGGATT
B11: ACCAGCA (DNA:RNA)
RNA: B1 RNA with A26C, G27C, C28A, C29G, U30C, G31A
DNA 1: CAATCTGAATTCCGGTCTCCC
DNA 2: TGGTGGCTACGACGGGATT
B12: AGCCAGC (DNA:RNA)
RNA: B1 RNA with A26G, G27C, C29A, U30G, G31C
DNA 1: CAATCTGAATTCCGGTCTCCC
DNA 2: TGGTGGCTACGACGGGATT
B13: AUGCUGC (DNA:RNA)
RNA: B1 RNA with A26U, C29U, U30G, G31C
DNA 1: CAATCTGAATTCCGGTCTCCC
DNA 2: TGGTGGCTACGACGGGATT
B14: AGCAUGA (DNA:RNA)
RNA: B1 RNA with A26G, G27C, C28A, C29U, U30G, G31A
DNA 1: CAATCTGAATTCCGGTCTCCC
DNA 2: TGGTGGCTACGACGGGATT
B15: CAGCAUC (DNA:RNA)
RNA: B1 RNA with A25C, C29A, G31C
DNA 1: CAATCTGAATTCCGGTCTCCC
DNA 2: TGGTGGCTACGACGGGATT
B16: AGCAUGC (DNA:RNA)
RNA: B1 RNA with A26G, G27C, C28A, C29U, U30G, G31C
DNA 1: CAATCTGAATTCCGGTCTCCC
DNA 2: TGGTGGCTACGACGGGATT
B17: AGCAUAA (DNA:RNA)
RNA: B1 RNA with A26G, G27C, C28A, C29U, U30A, G31A
DNA 1: CAATCTGAATTCCGGTCTCCC
DNA 2: TGGTGGCTACGACGGGATT
B18: AAGUUAU (DNA:RNA)
RNA: B1 RNA with C28U, C29U, U30A, G31U
DNA 1: CAATCTGAATTCCGGTCTCCC
DNA 2: TGGTGGCTACGACGGGATT
B19: GUUUCAU (DNA:RNA)
RNA: B1 RNA with A25G, A26U, G27U, C28U, U30A, G31U
DNA 1: CAATCTGAATTCCGGTCTCCC
DNA 2: TGGTGGCTACGACGGGATT
B20: UAGCAGU (DNA:RNA)
RNA: B1 RNA with A25U, C29A, U30G, G31U
DNA 1: CAATCTGAATTCCGGTCTCCC
DNA 2: TGGTGGCTACGACGGGATT
B21: CGUACCU (DNA:RNA)
RNA: B1 RNA with A25C, A26G, G27U, C28A, U30C, G31U
DNA 1: CAATCTGAATTCCGGTCTCCC
DNA 2: TGGTGGCTACGACGGGATT
B22: AGCCAUG (DNA:RNA)
RNA: B1 RNA with A26G, G27C, C29A
DNA 1: CAATCTGAATTCCGGTCTCCC
DNA 2: TGGTGGCTACGACGGGATT
B23: AGCAUUG (DNA:RNA)
RNA: B1 RNA with A26G, G27C, C28A, C29U
DNA 1: CAATCTGAATTCCGGTCTCCC
DNA 2: TGGTGGCTACGACGGGATT
B24: AGCAUGG (DNA:RNA)
RNA: B1 RNA with A26G, G27C, C28A, C29U, U30G
DNA 1: CAATCTGAATTCCGGTCTCCC
DNA 2: TGGTGGCTACGACGGGATT
B25: AGAUGGU (DNA:RNA)
RNA: B1 RNA with A26G, G27A, C28U, C29G, U30G, G31U
DNA 1: CAATCTGAATTCCGGTCTCCC
DNA 2: TGGTGGCTACGACGGGATT
B26: AUGUUGG (DNA:RNA)
RNA: B1 RNA with A26U, C28U, C29U, U30G
DNA 1: CAATCTGAATTCCGGTCTCCC
DNA 2: TGGTGGCTACGACGGGATT
B27: AGCAUAU (DNA:RNA)
RNA: B1 RNA with A26G, G27C, C28A, C29U, U30A, G31U
DNA 1: CAATCTGAATTCCGGTCTCCC
DNA 2: TGGTGGCTACGACGGGATT
B28: AUGGUUG (DNA:RNA)
RNA: B1 RNA with A26U, C28G, C29U
DNA 1: CAATCTGAATTCCGGTCTCCC
DNA 2: TGGTGGCTACGACGGGATT
B29: UAGCAUG (DNA:RNA)
RNA: B1 RNA with A25U, C29A
DNA 1: CAATCTGAATTCCGGTCTCCC
DNA 2: TGGTGGCTACGACGGGATT
B30: UAGCAUC (DNA:RNA)
RNA: B1 RNA with A25U, C29A, G31C
DNA 1: CAATCTGAATTCCGGTCTCCC
DNA 2: TGGTGGCTACGACGGGATT
B31: UAGCAUA (DNA:RNA)
RNA: B1 RNA with A25U, C29A, G31A
DNA 1: CAATCTGAATTCCGGTCTCCC
DNA 2: TGGTGGCTACGACGGGATT
B32: ACCAUGG (DNA:RNA)
RNA: B1 RNA with A26C, G27C, C28A, C29U, U30G
DNA 1: CAATCTGAATTCCGGTCTCCC
DNA 2: TGGTGGCTACGACGGGATT
B33: AGCAUGU (DNA:RNA)
RNA: B1 RNA with A26G, G27C, C28A, C29U, U30G, G31U
DNA 1: CAATCTGAATTCCGGTCTCCC
DNA 2: TGGTGGCTACGACGGGATT

Biological target: T1, RBFOX1 RRM RbFoxmut (Fox-RRM*)
Test: EMSA; HiTS-Eq, 1 nM pool, 10 min; buffer printed only for the single-RNA assays: 10 mM Tris pH 7.5, 150 mM NaCl, 3.4 mM EDTA, 0.001% NP-40, 30 C
Conditions: tags: His6 N-terminal (pET28a); label: 5' 32P
Method in brief: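 Purified RbFox RRM (wild type or mutant) was equilibrated for 10 min in 50 µL with 1 nM of a 5′-radiolabelled pool of RNA with 7 randomized nucleotides, its flanks annealed to DNA oligonucleotides, across increasing protein concentrations. Free RNA was separated by 8% native PAGE, excised, reverse-transcribed, PCR-barcoded and sequenced on an Illumina HiSeq 2500. Relative association constants came from read-count changes of each variant against the control reaction, normalised to the cognate motif.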

**Q.** Which binding signal does the source give for B1 here?
**A.** 0.0848 KA relative to UGCAUGU

**Q.** With B2 as the binder, how does the binding signal read?
**A.** 0.0916 KA relative to UGCAUGU

**Q.** With B3 as the binder, how does the binding signal read?
**A.** 0.0812 KA relative to UGCAUGU

**Q.** With B4 as the binder, how does the binding signal read?
**A.** 0.208 KA relative to UGCAUGU

**Q.** For B5, which binding signal is on record?
**A.** 0.321 KA relative to UGCAUGU

**Q.** For B6, which binding signal is on record?
**A.** 0.361 KA relative to UGCAUGU

**Q.** Which binding signal does the source give for B7 here?
**A.** 0.0804 KA relative to UGCAUGU

**Q.** Which binding signal does the source give for B8 here?
**A.** 0.0949 KA relative to UGCAUGU

**Q.** With B9 as the binder, how does the binding signal read?
**A.** 0.137 KA relative to UGCAUGU

**Q.** B10 was tested. Which binding signal did it give?
**A.** 0.965 KA relative to UGCAUGU

**Q.** Which binding signal does the source give for B11 here?
**A.** 0.121 KA relative to UGCAUGU

**Q.** With B12 as the binder, how does the binding signal read?
**A.** 0.0776 KA relative to UGCAUGU

**Q.** For B13, which binding signal is on record?
**A.** 0.126 KA relative to UGCAUGU

**Q.** B14 was tested. Which binding signal did it give?
**A.** 0.524 KA relative to UGCAUGU

**Q.** B15 was tested. Which binding signal did it give?
**A.** 0.307 KA relative to UGCAUGU

**Q.** How did the binding signal turn out when B16 was run?
**A.** 0.495 KA relative to UGCAUGU

**Q.** B17 was tested. Which binding signal did it give?
**A.** 0.0973 KA relative to UGCAUGU

**Q.** How did the binding signal turn out when B18 was run?
**A.** 0.118 KA relative to UGCAUGU

**Q.** For B19, which binding signal is on record?
**A.** 0.132 KA relative to UGCAUGU

**Q.** B20 was tested. Which binding signal did it give?
**A.** 0.0735 KA relative to UGCAUGU

**Q.** B21 was tested. Which binding signal did it give?
**A.** 0.099 KA relative to UGCAUGU

**Q.** Which binding signal does the source give for B22 here?
**A.** 0.163 KA relative to UGCAUGU

**Q.** Which binding signal does the source give for B23 here?
**A.** 0.2 KA relative to UGCAUGU

**Q.** For B24, which binding signal is on record?
**A.** 0.538 KA relative to UGCAUGU

**Q.** B25 was tested. Which binding signal did it give?
**A.** 0.117 KA relative to UGCAUGU

**Q.** For B26, which binding signal is on record?
**A.** 0.123 KA relative to UGCAUGU

**Q.** With B27 as the binder, how does the binding signal read?
**A.** 0.133 KA relative to UGCAUGU

**Q.** How did the binding signal turn out when B28 was run?
**A.** 0.48 KA relative to UGCAUGU

**Q.** Which binding signal does the source give for B29 here?
**A.** 0.819 KA relative to UGCAUGU

**Q.** B30 was tested. Which binding signal did it give?
**A.** 0.266 KA relative to UGCAUGU

**Q.** B31 was tested. Which binding signal did it give?
**A.** 0.0997 KA relative to UGCAUGU

**Q.** How did the binding signal turn out when B32 was run?
**A.** 0.0839 KA relative to UGCAUGU

**Q.** With B33 as the binder, how does the binding signal read?
**A.** 0.713 KA relative to UGCAUGU
